Results published in PubChem BioAssay AID1159580 (chemical genetic matrix, 2015).
The campaign covered roughly 5,500 compounds. About 2,000 (36%) were called active. Inconclusive results (about 18%) are left out. No stated cut-off is given here; in the data, active means normalized growth mostly below about 0.91 (no sharp cut-off); inconclusive means no clear call, values can overlap the other calls; inactive means mostly above about 0.92. The list shows a part of the results.

Assay: chemical genetic growth profiling, strain panel (AID 1159580);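 further: tested at 20 µM; growth read once vehicle control cultures reached saturation at 30 °C; 1 = growth at the plate median or of vehicle wells; lower values mean less growth of the strain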
Details: S. cerevisiae deletion strains, growth OD
[1] = locus YAR019C, strain CDC15, active compounds read low
[2] = locus YBL105C, strain PKC1, active compounds read low
[3] = locus YBR135W, strain CKS1, active compounds read low
[4] = locus YBR136W, strain MEC1, active compounds read low
[5] = locus YBR160W, strain CDC28, active compounds read low
[6] = locus YDL017W, strain CDC7, active compounds read low
[7] = locus YDL028C, strain MPS1, active compounds read low
[8] = locus YDL101C, strain DUN1, active compounds read low
[9] = locus YDL108W, strain KIN28, active compounds read low
[10] = locus YDL132W, strain cdc53, active compounds read low
[11] = locus YDL214C, strain PRR2, active compounds read low
[12] = locus YDR052C, strain DBF4, active compounds read low
[13] = locus YDR054C, strain cdc34, active compounds read low
[14] = locus YDR226W, strain ADK1, active compounds read low
[15] = locus YDR477W, strain SNF1, active compounds read low
[16] = locus YER123W, strain YCK3, active compounds read low
[17] = locus YER133W, strain GLC7, active compounds read low
[18] = locus YFL009W, strain cdc4, active compounds read low
[19] = locus YFL029C, strain CAK1, active compounds read low
[20] = locus YFR003C, strain YPI1, active compounds read low
[21] = locus YFR019W, strain FAB1, active compounds read low
[22] = locus YFR028C, strain CDC14, active compounds read low
[23] = locus YGR040W, strain KSS1, active compounds read low
[24] = locus YGR052W, strain FMP48, active compounds read low
[25] = locus YGR092W, strain DBF2, active compounds read low
[26] = locus YHR030C, strain SLT2, active compounds read low
[27] = locus YHR079C, strain IRE1, active compounds read low
[28] = locus YHR082C, strain KSP1, active compounds read low
[29] = locus YHR205W, strain SCH9, active compounds read low
[30] = locus YIL147C, strain SLN1, active compounds read low
[31] = locus YJL095W, strain BCK1, active compounds read low
[32] = locus YJL128C, strain PBS2, active compounds read low
[33] = locus YJL157C, strain FAR1, active compounds read low
[34] = locus YJR016C, strain ILV3, active compounds read low
[35] = locus YJR066W, strain TOR1 (second series), active compounds read low
[36] = locus YJR066W, strain TOR1, active compounds read low
[37] = locus YKL048C, strain ELM1, active compounds read low
[38] = locus YKL067W, strain YNK1, active compounds read low
[39] = locus YKL101W, strain HSL1, active compounds read low
[40] = locus YKL193C, strain SDS22, active compounds read low
[41] = locus YKL203C, strain TOR2, active compounds read low
[42] = locus YLR113W, strain HOG1, active compounds read low
[43] = locus YLR133W, strain CKI1, active compounds read low
[44] = locus YLR403W, strain SFP1, active compounds read low
[45] = locus YML070W, strain DAK1, active compounds read low
[46] = locus YMR001C, strain CDC5, active compounds read low
[47] = locus YMR205C, strain PFK2 (second series), active compounds read low
[48] = locus YMR277W, strain FCP1, active compounds read low
[49] = locus YNL006W, strain LST8, active compounds read low
[50] = locus YNL020C, strain ARK1, active compounds read low
[51] = locus YNL161W, strain CBK1, active compounds read low
[52] = locus YNL183C, strain NPR1, active compounds read low
[53] = locus YNL207W, strain RIO2, active compounds read low
[54] = locus YNL222W, strain SSU72, active compounds read low
[55] = locus YNL307C, strain MCK1 (second series), active compounds read low
[56] = locus YOL078W, strain AVO1, active compounds read low
[57] = locus YOL136C, strain PFK27, active compounds read low
[58] = locus YOR061W, strain CKA2, active compounds read low
[59] = locus YOR119C, strain RIO1, active compounds read low
[60] = locus YOR231W, strain MKK1, active compounds read low
[61] = locus YOR329C, strain SCD5, active compounds read low
[62] = locus YPL031C, strain PHO85, active compounds read low
[63] = locus YPL153C, strain RAD53, active compounds read low
[64] = locus YPL204W, strain HRR25, active compounds read low
[65] = locus YPL209C, strain IPL1, active compounds read low
[66] = locus YPL256C, strain CLN2, active compounds read low
[67] = locus YPR025C, strain CCL1, active compounds read low
[68] = locus YPR106W, strain ISR1, active compounds read low
[69] = locus YPR111W, strain DBF20, active compounds read low
[70] = strain NNK1, active compounds read low
[71] = strain TSCII, active compounds read low

Measured: normalized growth

COC(=O)c1sccc1NS(=O)(=O)c1cc(Cl)cc(Cl)c1
inactive: [1] 0.955 | [2] 0.946 | [3] 0.958 | [4] 0.951 | [5] 0.947 | [6] 0.954 | [7] 0.958 | [8] 0.949 | [9] 0.961 | [10] 0.958 | [11] 0.975 | [12] 0.957 | [13] 0.944 | [14] 0.954 | [15] 0.977 | [16] 0.994 | [17] 0.987 | [18] 0.954 | [19] 0.951 | [20] 0.957 | [21] 0.967 | [22] 0.958 | [23] 0.981 | [24] 1.05 | [25] 0.948 | [26] 1.04 | [27] 1.01 | [28] 1.06 | [29] 0.992 | [30] 0.955 | [31] 1.07 | [32] 0.925 | [33] 0.976 | [34] 0.959 | [35] 1.01 | [36] 1.06 | [37] 0.939 | [38] 0.973 | [39] 0.959 | [40] 0.958 | [41] 1.05 | [42] 0.92 | [43] 0.962 | [44] 0.996 | [45] 0.991 | [46] 0.949 | [47] 0.978 | [48] 0.96 | [49] 0.96 | [50] 0.964 | [51] 0.954 | [52] 1.02 | [53] 0.955 | [54] 0.953 | [55] 0.956 | [56] 0.963 | [57] 0.996 | [58] 0.979 | [59] 1.03 | [60] 0.986 | [61] 0.961 | [62] 0.987 | [63] 1.01 | [64] 0.975 | [65] 0.947 | [66] 0.963 | [67] 0.957 | [68] 0.945 | [69] 0.935 | [70] 0.948 | [71] 0.952

COC(=O)C1=C(Nc2ccccc2NS(=O)(=O)c2ccc(C(F)(F)F)cc2Cl)CSC1
inactive: [1] 0.977 | [2] 0.983 | [3] 0.976 | [4] 0.978 | [5] 0.977 | [6] 0.973 | [7] 0.976 | [8] 0.962 | [9] 0.985 | [10] 0.984 | [11] 0.939 | [12] 0.987 | [13] 0.995 | [14] 0.972 | [15] 0.947 | [16] 0.944 | [17] 0.966 | [18] 0.985 | [19] 0.973 | [20] 0.984 | [21] 0.976 | [22] 0.964 | [23] 0.933 | [24] 1.03 | [25] 0.957 | [26] 0.977 | [27] 0.97 | [28] 1.02 | [29] 0.972 | [30] 0.987 | [31] 0.985 | [32] 0.919 | [33] 0.949 | [34] 0.972 | [35] 0.942 | [36] 1.03 | [37] 0.945 | [38] 0.959 | [39] 0.932 | [40] 0.975 | [41] 1.01 | [43] 0.937 | [44] 0.903 | [45] 0.928 | [46] 0.977 | [47] 0.952 | [48] 0.985 | [49] 0.989 | [50] 0.951 | [51] 0.977 | [52] 0.966 | [53] 0.967 | [54] 0.978 | [55] 0.953 | [56] 0.975 | [57] 0.935 | [58] 0.955 | [59] 1.02 | [60] 0.91 | [61] 0.985 | [62] 0.971 | [63] 0.948 | [64] 0.936 | [65] 0.975 | [66] 0.918 | [67] 0.982 | [68] 0.943 | [69] 0.979 | [70] 0.971 | [71] 0.978
active: [42] 0.84
